Compound activity from PubChem BioAssay.
Tau FP inhib = blocks human tau fibril formation measured by polarization; Potency, µM (titrated, usually from 57.7 µM), for the others: at the top dose activity, negative = inhibition, most hits filed as inhibitors; actives 0.39% (n = 280,000); K18 P301L tau heparin fibrillization, Alexa594 FP, 6 h; AID 1468; note: nearly all actives have a fitted effect of over 55% in size
Target sequence (P10636 561-689 P618L limits assumed): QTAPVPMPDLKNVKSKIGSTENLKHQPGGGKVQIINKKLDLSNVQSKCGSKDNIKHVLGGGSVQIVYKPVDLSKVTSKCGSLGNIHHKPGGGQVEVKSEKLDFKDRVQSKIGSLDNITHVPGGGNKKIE
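Human tau K18 […] P301L fragment, 15 uM unlabeled plus 0.24 uM Alexa 594-labeled tau (final), with compound and 20 uM heparin in 100 mM sodium acetate pH 7; 6 hr at 37 C, then Alexa 594 FP read.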
RORg inh = inhibitors of mouse ROR gamma transcriptional activity | P51450 | Potency, µM (highest dose often 53.6 µM), without a hit: at the top dose activity change, negative = inhibition, usual class: inhibitors | Drosophila S2 Gal4-RORgamma UAS-luciferase reporter, 20 h | actives 5.4% (n = 310,000); note: nearly all actives have a fitted effect of over 60% in size
Target sequence (P51450 whole entry, looked up, the tested form may be a part): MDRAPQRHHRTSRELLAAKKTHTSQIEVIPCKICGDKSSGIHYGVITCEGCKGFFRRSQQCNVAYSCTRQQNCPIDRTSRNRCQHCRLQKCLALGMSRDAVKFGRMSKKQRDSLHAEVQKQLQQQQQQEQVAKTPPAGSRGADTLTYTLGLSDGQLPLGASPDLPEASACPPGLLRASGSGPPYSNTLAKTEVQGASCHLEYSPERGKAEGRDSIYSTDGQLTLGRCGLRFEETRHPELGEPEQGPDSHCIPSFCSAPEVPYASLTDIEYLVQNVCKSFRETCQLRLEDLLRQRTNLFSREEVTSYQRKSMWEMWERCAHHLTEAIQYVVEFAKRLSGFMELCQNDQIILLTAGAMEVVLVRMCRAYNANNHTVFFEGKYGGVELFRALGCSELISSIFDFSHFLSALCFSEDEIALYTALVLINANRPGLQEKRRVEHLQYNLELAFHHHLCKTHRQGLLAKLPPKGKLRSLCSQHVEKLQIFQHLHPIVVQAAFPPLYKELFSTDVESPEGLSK
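Drosophila S2 cells stably expressing Gal4-DBD/mouse RORγ fusion under metallothionein promoter plus UAS-luciferase; compound 1 h, then 700 uM CuSO4 induction for 20 h at ambient temperature; inhibition read as reduced luminescence.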
Tau fluor counter = counter-screen for tau fibril formation inhibitors; tau K18 P301L Alexa594 fluorescence, heparin fibrillization; Potency, µM (top dose mostly 57.7 µM), for inactives: at the top dose activity change, negative = decrease; actives 0.93% (n = 280,000); note: nearly all actives have a fitted effect of over 55% in size
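Human tau K18 P301L (15 uM unlabeled, 0.24 uM Alexa 594-labeled) in 100 mM sodium acetate pH 7 with 20 uM heparin, 6 hr at 37 C. ThT 30 uM added, 1 hr ambient; Alexa 594 FP and total fluorescence read at 555/632 nm.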
Tau ThT inhib = tau fibrillization inhibition (ThT binding) | P10636 | recombinant tau K18 P301L (four-repeat tau fragment), heparin-induced fibrillization, ThT fluorescence | Potency, µM (series often up to 57.4 µM), inactives show top-dose activity, negative = inhibition, hits mostly inhibitors | actives 2.1% (n = 270,000); note: nearly all actives have a fitted effect of over 55% in size
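Heparin-induced fibrillization of the P301L-mutant K18 repeat-domain fragment of human tau was followed by ThT binding in quantitative high-throughput format.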
Gal4-VP16 FLuc = counter-screen for ROR gamma inhibitors: Gal4-VP16 reporter; Drosophila S2 Gal4-VP16 UAS-luciferase, luminescence, 20 h; Potency, µM (series often up to 53.6 µM), for the others: top-dose activity, negative = inhibition, actives largely listed as inhibitors; actives 3.5% (n = 310,000); AID 2546;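 note: Gal4-VP16 expression switched on by copper sulfate through the metallothionein promoter; nearly all actives have a fitted effect of over 50% in size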
The depositor's hits bear a star; ? = inconclusive; . = no result given; ! = not active in a repeat; [ ] = remark or other dose. An excerpt weighted towards active compounds, which were near 7.3% of everything screened. Calls come from the whole dose curve; as a rule, active = well fitted curve in the direction sought with a large enough effect; inconclusive = small, poorly fitted or top-dose-only effect, or another doubt; inactive = no such curve, though single readings can be large; an effect the other way counts as inactive or inconclusive. % is set by controls: 0 for no effect and ±100 for the full control effect; potency is the fitted concentration of half-maximal effect.

SMILES | Tau FP inhib | RORg inh | Tau fluor counter | Tau ThT inhib | Gal4-VP16 FLuc
CCOP(=O)(C1=C(O)C(=O)C(C(C)(C)C)=CC1=O)c1ccccc1 (configuration not stated) | ? | -1.7% | -21.8% | 22.4µM* | 17.8%
O=[N+]([O-])C(Br)Br | . | 12.6µM* | . | . | 11.2µM*
CCOC(=O)[C@]1(C#N)[C@@H]2C=CC(C(C)=O)=CN2[C@@H](C(N)=O)[C@@H]1c1ccsc1 | ? | 29.0% | -25.8% | 31.6µM* | 20µM*
CCn1ccnc1CN1CCCC(C(=O)c2cccc(C(F)(F)F)c2)C1 (configuration not stated) | -6.7% | 2µM* | -1.5% | -3.5% | 10µM*
O=C(O)c1ccc(-c2ccc3cc(C45CC6CC(CC(C6)C4)C5)c(O)cc3c2)cc1 | . | ? | . | . | 11.2µM*
CC1(C)CC(=O)C(C2(O)C(=O)NC(=O)NC2=O)=C(O)C1 | ? | 3.1% | -18.0% | 6.31µM* | -0.2%
O=C1NC(=O)N(Cc2ccco2)C(=O)/C1=C/C=C/c1ccco1 | ? | 4.1% | -21.7% | 8.91µM* | 2.9%
C=C(C)C1Cc2c(ccc3c2OC2COc4cc(OC)c(OC)cc4C2C3=O)O1 (configuration not stated) | 11.2% | 0.0355µM* | -26.8% | ? | ?
CC[N+](=O)[O-] | . | -3.0% | . | . | 5.4%
COc1ccc2c(c[n+](C)c3c4cc5c(cc4ccc23)OCO5)c1OC | ? | 7.08µM* | 15.8µM*[quencher] | 12.6µM* | 8.91µM*!
COc1ccc(OCCn2cc(/C=C(\C#N)C(=O)NCc3ccco3)c3ccccc32)cc1 | -2.7% | -41.3% | -1.2% | 5.3% | 3.55µM*
CN(C)/C=C1/C(=O)NC(=O)N(CCNc2ncc(C(F)(F)F)cc2Cl)C1=O | ? | 11.6% | -8.7% | 15.8µM* | 6.3%
CCOc1ccc(C2CC(c3c(O)n(C)c(=O)n(C)c3=O)=NN2)cc1 (configuration not stated) | 1.6% | ? | -17.6% | ? | ?
Cl/C=C\Cl | . | -1.2% | . | . | -1.3%
CCCCOCCOP(=O)(OCCOCCCC)OCCOCCCC | . | -0.5% | . | . | 7.0%
CN1C[C@H](C(=O)N[C@]2(C)O[C@@]3(O)[C@H]4CCCN4C(=O)[C@H](Cc4ccccc4)N3C2=O)C[C@H]2c3cccc4[nH]cc(c34)C[C@@H]21 | 7.3% | -18.5% | 7.08µM*[quencher] | ? | -19.7%
O=C1NC(=S)N(c2ccc(F)cc2)C(=O)/C1=C\c1ccoc1 | ? | -13.3% | -20.6% | 17.8µM* | -1.5%
Nc1cccc2ccccc12 | . | -22.7% | . | . | 1.7%
COc1ccc2c(c1OC)CN1CCc3cc4c(cc3[C@H]1C2)OCO4 | . | 8.9%[16.9 µM] | . | . | -8.2%[17 µM]
CC(N)(COP(=O)(O)Oc1ccccc1)C(=O)O (configuration not stated) | 1.5% | . | -5.0% | -0.6% | .
O=C(Nc1ccc2nc(SCC(=O)N3CCOCC3)sc2c1)c1ccc(Cl)cc1 | ? | . | -25.1% | 6.7% | .
CCN1C(=O)C(=Cc2ccc(N3CCOCC3)o2)C(=O)N(CC)C1=S | -10.0% | -2.3% | -28.4% | 17.8µM* | -3.8%
COP(=O)(CC(=O)O)c1ccccc1 (configuration not stated) | -14.6% | -3.7% | -6.4% | -4.2% | 13.4%
Cc1cc(N2CCNCC2)nc2ccccc12 | . | -16.7% | . | . | 9.3%
O=C(Cc1coc2cc3c(cc12)CCC3)OCC(=O)N1CCCC1=O | -8.5% | -30.5% | -13.1% | -12.7% | ?
SMILES | Tau FP inhib | RORg inh | Tau fluor counter | Tau ThT inhib | Gal4-VP16 FLuc
C/C=C1/CN2CC[C@]34C(=C(C=O)[C@H]1C[C@@H]23)Nc1ccccc14 | -2.3% | 15.1% | 1.8% | -1.1% | 13.7%
O=C1NC(=O)N(c2ccc(Cl)cc2)C(=O)/C1=C\c1ccc(Sc2nc3ccccc3[nH]2)o1 | ? | -2.2% | -25.9% | 14.1µM* | -12.5%
CC(=O)O[C@H]1C(=O)[C@@]2(C)C([C@H](OC(=O)c3ccccc3)[C@]3(O)C[C@H](OC(=O)[C@H](O)[C@@H](NC(=O)Cc4ccccc4)c4ccccc4)C(C)=C1C3(C)C)[C@]1(OC(C)=O)CO[C@@H]1C[C@@H]2O (some centres not stated) | . | ? | . | . | 12.6µM*
CC[C@@]1(O)C(=O)OCc2c1cc1n(c2=O)Cc2cc3c(N)cccc3nc2-1 | -5.8% | 0.02µM* | -14.0% | ? | 0.355µM*
Cn1cccc1/C=C1\C(=O)NC(=O)N(Cc2ccco2)C1=O | 0.9% | -5.1% | -23.7% | ? | 4.3%[10 µM]
C=Cn1ccnc1P(=S)(c1nccn1C=C)C1CCCCC1 | -1.4% | 10µM* | -5.2% | -1.4% | ?
CCC1/C=C/C=CCC(C)C(O)[C@@](C)(O)C(=O)C(C)C(O)C(C)C(=O)C(C)C(O)C(C)C=CC(=O)O[C@H]2C(C)C(CC1)O[C@]1(CCC(C)C(CC(C)O)O1)C2C (some centres not stated) | -3.8% | 0.0006µM* | -24.8% | ? | 50.1µM*
C/C(=N\NC(=O)c1ccccc1O)c1c(O)n(Cc2ccccc2)c(=O)[nH]c1=O | 12.5% | 15.8µM* | ? | 14.1µM* | -16.1%
CCc1n[nH]c(=S)n1/N=C/c1c(C)nn(-c2ccccc2)c1Cl | 3.7% | 7.08µM* | -0.9% | -11.5% | ?
O=C(Cl)/C=C/C(=O)Cl | . | 15.6% | . | . | -4.2%
CN1C(=O)C(Cc2ccsc2)C(=O)N(C)C1=O | 31.6µM* | -12.5% | -20.7% | 25.1µM* | -5.2%
CCOC(=O)C1OC1(C)c1ccccc1 (configuration not stated) | . | 2.1% | . | . | -4.0%
Cc1coc2c1CCC(C)C2 (configuration not stated) | . | -13.9% | . | . | -0.3%
CN(N=O)c1cc(O)ccc1O | ? | . | ? | 11.2µM* | .
CN1C(=O)/C(=C/c2ccc(N3CCCCCC3)o2)C(=O)NC1=S | -2.3% | 31.5% | -12.3% | 14.1µM* | 0.3%
N#CC1=C(N)Oc2c(c(=O)sc3ccccc23)C1c1ccncc1 (configuration not stated) | 6.4% | ? | -16.9% | ? | -9.9%
C/C(=N\NC(=O)c1ccccc1Cl)c1c(O)n(C2CCCCC2)c(=O)[nH]c1=O | . | 7.08µM* | . | . | 11.2µM*
O=C(CCCN1CCC2(CC1)C(=O)N(Cc1cccc(F)c1)CN2c1ccccc1)c1ccc(F)cc1 | -7.8% | -32.7% | ? | ? | ?
C[C@@H]1C[C@@H]2[C@H]([C@H]3C=C(COC(=O)c4ccccc4)[C@@H](O)[C@]4(O)[C@@H](O)C(OC(=O)c5ccccc5)=C[C@@]14C3=O)C2(C)C | . | 2.8% | . | . | -18.7%
O=C1NC(=O)C(=Cc2ccc(Sc3ccccc3)o2)C(=O)N1 | 3.6% | -19.7% | 1.1% | ? | ?
C/C(=N\NC(=O)c1ccncc1)c1c(O)n(Cc2ccccc2)c(=O)[nH]c1=O | 11.8% | 13.7% | -10.0% | ? | ?
N#CC1=C(N)Oc2n[nH]c(-c3cccs3)c2C1c1ccsc1 (configuration not stated) | ? | -0.4% | -26.4% | 12.6µM* | -3.9%
Clc1ccc(C(c2ccc(Cl)cc2)C(Cl)Cl)cc1 | . | 35.3% | . | . | 0.8%
